# Experimental data from article PMC7862700, “An all-to-all approach to the identification of sequence-specific readers for epigenetic DNA modifications on cytosine”.
# Assays:
# Test in all cases: DAPPL (digital affinity profiling via proximity ligation, sequencing); 10 mM Tris-HCl pH 7.5, 50 mM NaCl, 1 mM DTT, 4% glycerol, room temperature, 30 min; GST-TFs on glutathione beads, 16-mer random dsDNA library, 0.1% formaldehyde crosslink after washing; high values mean tight binding
# Details in all cases: protein: recombinant; tags: N-terminal GST; dsDNA, one strand shown
# [1] = target: T1, FLI1 (Homo sapiens, UniProt Q01543 1-452)
# T1 sequence: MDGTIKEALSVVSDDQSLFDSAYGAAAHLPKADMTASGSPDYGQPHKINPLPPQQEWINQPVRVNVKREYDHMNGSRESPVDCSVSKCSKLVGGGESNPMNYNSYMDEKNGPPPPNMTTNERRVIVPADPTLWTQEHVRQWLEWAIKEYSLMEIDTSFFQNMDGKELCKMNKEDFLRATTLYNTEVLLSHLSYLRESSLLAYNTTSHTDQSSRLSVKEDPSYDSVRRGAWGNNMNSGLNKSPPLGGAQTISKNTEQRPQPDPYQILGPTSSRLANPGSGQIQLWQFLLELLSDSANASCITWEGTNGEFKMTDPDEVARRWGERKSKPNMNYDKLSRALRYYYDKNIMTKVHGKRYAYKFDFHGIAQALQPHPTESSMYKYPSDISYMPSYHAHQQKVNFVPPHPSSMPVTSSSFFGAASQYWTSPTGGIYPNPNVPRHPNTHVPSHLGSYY
# Outline: (§1)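 Human transcription factors carrying a GST fusion were produced in yeast, bound to glutathione beads, tagged with DNA barcodes and pooled together with a tag-only sample. Each pool was held with 200 nmole of a random double-stranded 16-mer DNA library in Tris/NaCl/DTT/glycerol buffer for 30 min at room temperature, then washed, crosslinked in 0.1% formaldehyde, proximity-ligated with BsaI/T4 ligase (1 h, 37 °C), PCR-amplified and sequenced on an Illumina NextSeq500. Binding signal is the read frequency of each hexamer for a given factor divided by its frequency in the tag-only sample.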
# [2] = target: T2, GABPA (Homo sapiens, UniProt Q06546 1-454)
# T2 sequence: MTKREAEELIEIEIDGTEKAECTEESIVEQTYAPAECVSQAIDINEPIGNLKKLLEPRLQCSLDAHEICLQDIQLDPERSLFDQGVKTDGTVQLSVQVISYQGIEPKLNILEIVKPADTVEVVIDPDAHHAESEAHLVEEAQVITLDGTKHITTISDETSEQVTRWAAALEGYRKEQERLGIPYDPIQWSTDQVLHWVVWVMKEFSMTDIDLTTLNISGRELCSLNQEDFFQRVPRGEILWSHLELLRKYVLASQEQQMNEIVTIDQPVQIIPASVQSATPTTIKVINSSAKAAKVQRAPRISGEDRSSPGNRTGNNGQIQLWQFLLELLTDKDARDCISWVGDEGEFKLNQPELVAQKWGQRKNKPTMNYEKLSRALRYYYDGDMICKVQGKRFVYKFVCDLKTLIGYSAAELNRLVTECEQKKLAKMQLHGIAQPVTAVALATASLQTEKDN
# Outline: as §1
# [3] = target: T3, ERG (Homo sapiens, UniProt P11308 1-479)
# T3 sequence: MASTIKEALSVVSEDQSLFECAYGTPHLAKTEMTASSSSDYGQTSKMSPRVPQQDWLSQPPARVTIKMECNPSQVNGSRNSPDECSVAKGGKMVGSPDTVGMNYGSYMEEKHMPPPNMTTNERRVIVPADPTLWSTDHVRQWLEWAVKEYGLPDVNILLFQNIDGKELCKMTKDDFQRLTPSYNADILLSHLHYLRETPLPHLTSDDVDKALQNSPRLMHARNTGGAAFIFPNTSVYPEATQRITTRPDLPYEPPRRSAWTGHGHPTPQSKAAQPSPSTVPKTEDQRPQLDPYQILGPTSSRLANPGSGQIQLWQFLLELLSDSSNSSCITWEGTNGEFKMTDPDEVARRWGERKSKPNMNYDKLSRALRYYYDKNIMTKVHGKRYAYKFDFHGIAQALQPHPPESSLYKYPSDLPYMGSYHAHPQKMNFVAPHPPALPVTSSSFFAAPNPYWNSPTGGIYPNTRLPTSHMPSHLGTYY
# Outline: as §1
# [4] = target: ELF1 (Homo sapiens, UniProt P32519 1-619)
# Outline: as §1
# [5] = target: T4, EHF (Homo sapiens, UniProt Q9NZC4 1-300)
# T4 sequence: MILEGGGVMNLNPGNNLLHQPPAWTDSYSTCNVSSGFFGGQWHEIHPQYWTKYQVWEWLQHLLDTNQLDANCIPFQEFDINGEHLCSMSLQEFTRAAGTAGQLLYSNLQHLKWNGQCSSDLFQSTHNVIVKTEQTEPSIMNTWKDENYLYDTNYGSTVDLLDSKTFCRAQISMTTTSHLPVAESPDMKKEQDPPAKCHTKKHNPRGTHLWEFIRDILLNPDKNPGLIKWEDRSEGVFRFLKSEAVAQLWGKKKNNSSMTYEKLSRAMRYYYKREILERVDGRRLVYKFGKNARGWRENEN
# Outline: as §1
# [6] = target: SPI1 (Homo sapiens, UniProt P17947 1-270)
# Outline: as §1
# [7] = target: SPIB (Homo sapiens, UniProt Q01892 1-262)
# Outline: as §1
# [8] = target: T5, ELK3 (Homo sapiens, UniProt P41970 1-407)
# T5 sequence: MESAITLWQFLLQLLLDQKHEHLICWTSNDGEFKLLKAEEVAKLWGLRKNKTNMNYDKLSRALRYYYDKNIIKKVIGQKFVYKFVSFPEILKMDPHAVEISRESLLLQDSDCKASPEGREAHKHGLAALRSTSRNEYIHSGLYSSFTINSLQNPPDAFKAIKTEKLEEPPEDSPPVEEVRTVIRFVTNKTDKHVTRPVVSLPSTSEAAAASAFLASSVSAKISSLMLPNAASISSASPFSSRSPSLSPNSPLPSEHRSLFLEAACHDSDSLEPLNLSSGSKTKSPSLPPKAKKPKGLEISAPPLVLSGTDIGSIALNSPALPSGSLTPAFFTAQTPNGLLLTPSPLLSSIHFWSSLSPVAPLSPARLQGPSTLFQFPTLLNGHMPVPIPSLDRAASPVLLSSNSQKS
# Outline: as §1
# [9] = target: T6, FEV (Homo sapiens, UniProt Q99581 1-238)
# T6 sequence: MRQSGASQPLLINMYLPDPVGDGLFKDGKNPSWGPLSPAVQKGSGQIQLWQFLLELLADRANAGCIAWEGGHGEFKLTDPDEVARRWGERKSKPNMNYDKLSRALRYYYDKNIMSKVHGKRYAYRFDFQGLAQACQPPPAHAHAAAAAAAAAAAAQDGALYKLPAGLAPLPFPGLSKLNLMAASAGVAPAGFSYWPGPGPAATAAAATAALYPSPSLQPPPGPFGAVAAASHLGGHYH
# Outline: as §1
# [10] = target: ETV5 (Homo sapiens, UniProt P41161 1-510)
# Outline: as §1
# [11] = target: T7, SPIC (Homo sapiens, UniProt Q8N5J4 1-248)
# T7 sequence: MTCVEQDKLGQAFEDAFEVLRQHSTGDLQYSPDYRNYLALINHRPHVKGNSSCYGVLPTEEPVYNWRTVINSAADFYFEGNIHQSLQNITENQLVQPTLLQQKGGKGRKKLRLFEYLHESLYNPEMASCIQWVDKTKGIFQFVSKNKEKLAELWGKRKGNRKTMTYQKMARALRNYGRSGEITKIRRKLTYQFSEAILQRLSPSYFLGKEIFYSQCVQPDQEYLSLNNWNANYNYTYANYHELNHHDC
# Outline: as §1
# [12] = target: ELF4 (Homo sapiens, UniProt Q99607 1-663)
# Outline: as §1
# [13] = target: ETV1 (Homo sapiens, UniProt P50549 1-477)
# Outline: as §1
# [14] = target: T8, ERF (Homo sapiens, UniProt P50548 1-548)
# T8 sequence: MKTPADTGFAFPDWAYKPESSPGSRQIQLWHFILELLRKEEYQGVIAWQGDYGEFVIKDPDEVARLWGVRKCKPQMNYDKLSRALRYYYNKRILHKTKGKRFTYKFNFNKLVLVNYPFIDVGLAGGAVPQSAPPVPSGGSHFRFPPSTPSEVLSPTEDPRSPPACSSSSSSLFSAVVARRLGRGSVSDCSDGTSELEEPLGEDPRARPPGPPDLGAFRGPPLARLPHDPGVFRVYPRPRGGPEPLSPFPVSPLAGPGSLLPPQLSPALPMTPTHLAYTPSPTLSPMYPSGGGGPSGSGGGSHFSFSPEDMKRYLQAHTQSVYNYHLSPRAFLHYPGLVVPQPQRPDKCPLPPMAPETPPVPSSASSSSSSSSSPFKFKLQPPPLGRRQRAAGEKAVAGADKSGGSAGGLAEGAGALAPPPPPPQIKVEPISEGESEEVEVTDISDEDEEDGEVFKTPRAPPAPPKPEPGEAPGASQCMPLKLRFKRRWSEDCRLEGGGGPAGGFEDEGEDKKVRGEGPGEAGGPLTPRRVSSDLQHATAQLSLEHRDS
# Outline: as §1
# [15] = target: T9, ETV3L (Homo sapiens, UniProt Q6ZN32 1-361)
# T9 sequence: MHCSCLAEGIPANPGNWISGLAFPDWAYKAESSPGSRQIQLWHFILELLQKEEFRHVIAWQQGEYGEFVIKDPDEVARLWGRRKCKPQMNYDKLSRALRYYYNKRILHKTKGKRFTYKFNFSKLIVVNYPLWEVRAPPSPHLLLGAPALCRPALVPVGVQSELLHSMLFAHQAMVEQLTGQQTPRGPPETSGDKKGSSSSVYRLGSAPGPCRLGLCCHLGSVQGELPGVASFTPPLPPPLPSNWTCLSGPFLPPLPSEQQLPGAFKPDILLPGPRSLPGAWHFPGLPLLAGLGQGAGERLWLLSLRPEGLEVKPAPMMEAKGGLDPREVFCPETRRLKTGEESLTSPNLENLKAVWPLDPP
# Outline: as §1
# [16] = target: T10, ETS2 (Homo sapiens, UniProt P15036 1-469)
# T10 sequence: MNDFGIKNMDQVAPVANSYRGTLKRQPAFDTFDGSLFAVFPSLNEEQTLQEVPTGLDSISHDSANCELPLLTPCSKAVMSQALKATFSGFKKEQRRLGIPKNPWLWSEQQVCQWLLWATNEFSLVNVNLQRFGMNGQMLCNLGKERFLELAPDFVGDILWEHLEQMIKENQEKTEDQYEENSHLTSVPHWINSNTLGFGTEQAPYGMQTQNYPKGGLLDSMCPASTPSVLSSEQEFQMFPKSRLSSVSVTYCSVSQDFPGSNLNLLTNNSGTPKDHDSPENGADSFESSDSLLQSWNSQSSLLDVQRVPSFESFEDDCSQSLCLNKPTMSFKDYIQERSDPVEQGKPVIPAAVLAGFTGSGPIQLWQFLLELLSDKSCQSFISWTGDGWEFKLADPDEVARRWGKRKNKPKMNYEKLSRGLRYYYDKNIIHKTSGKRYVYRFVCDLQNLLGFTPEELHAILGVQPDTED
# Outline: as §1
# [17] = target: T11, SPDEF (Homo sapiens, UniProt O95238 1-335)
# T11 sequence: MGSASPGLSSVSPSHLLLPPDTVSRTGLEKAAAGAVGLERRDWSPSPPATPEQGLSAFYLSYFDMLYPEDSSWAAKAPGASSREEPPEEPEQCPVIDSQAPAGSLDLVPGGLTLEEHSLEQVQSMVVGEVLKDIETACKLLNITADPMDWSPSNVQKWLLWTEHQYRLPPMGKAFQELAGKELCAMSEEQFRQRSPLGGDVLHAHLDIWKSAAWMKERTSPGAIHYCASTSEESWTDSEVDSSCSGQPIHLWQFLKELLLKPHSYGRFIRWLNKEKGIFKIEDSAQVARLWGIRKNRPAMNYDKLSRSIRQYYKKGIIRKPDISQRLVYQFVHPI
# Outline: as §1
# [18] = target: T12, ETV3 (Homo sapiens, UniProt P41162-2 1-143)
# T12 sequence: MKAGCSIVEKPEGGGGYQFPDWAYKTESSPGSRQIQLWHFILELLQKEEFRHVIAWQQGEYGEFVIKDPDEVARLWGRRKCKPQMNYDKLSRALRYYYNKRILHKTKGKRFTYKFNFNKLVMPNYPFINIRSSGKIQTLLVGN
# Outline: as §1
# [19] = target: ETV6 (Homo sapiens, UniProt P41212 1-452)
# Outline: as §1
# ETV1, sequence (P50549 whole entry): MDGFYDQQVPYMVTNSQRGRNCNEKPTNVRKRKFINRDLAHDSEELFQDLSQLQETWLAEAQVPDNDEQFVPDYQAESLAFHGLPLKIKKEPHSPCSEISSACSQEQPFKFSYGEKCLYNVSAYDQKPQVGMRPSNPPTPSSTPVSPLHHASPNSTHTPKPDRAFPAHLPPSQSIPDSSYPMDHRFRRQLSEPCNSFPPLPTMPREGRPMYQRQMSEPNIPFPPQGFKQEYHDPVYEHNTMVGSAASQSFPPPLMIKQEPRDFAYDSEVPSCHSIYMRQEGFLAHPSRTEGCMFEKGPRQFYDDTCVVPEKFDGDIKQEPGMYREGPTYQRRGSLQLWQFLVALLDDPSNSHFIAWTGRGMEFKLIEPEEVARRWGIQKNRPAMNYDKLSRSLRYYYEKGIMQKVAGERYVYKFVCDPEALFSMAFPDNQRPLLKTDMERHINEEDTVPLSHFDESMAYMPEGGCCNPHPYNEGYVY
# ELF4, sequence (Q99607 whole entry): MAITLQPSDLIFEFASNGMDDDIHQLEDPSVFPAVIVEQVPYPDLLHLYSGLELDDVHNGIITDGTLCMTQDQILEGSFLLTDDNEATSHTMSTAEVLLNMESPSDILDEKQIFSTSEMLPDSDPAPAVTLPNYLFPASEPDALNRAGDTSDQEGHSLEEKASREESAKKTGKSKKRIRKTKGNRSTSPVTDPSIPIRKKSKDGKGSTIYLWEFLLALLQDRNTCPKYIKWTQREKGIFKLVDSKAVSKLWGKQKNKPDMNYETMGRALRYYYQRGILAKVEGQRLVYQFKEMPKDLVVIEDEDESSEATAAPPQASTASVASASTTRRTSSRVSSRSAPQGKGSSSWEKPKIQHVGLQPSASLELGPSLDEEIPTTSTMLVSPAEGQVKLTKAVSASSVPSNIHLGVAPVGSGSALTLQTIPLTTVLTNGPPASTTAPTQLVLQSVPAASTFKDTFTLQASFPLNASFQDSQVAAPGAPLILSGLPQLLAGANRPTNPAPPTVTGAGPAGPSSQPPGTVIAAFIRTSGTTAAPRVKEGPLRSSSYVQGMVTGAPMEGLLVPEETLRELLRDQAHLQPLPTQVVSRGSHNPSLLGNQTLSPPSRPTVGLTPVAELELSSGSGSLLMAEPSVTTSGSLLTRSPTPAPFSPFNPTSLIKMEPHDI
# SPIB, sequence (Q01892 whole entry): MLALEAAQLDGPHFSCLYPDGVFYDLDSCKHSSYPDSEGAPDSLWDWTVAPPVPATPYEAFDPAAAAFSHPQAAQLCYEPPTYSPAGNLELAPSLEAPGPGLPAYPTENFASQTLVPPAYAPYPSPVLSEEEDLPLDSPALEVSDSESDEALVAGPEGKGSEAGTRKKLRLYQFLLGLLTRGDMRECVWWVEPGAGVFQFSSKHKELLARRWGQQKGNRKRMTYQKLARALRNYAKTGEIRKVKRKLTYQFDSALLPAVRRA
# ELF1, sequence (P32519 whole entry): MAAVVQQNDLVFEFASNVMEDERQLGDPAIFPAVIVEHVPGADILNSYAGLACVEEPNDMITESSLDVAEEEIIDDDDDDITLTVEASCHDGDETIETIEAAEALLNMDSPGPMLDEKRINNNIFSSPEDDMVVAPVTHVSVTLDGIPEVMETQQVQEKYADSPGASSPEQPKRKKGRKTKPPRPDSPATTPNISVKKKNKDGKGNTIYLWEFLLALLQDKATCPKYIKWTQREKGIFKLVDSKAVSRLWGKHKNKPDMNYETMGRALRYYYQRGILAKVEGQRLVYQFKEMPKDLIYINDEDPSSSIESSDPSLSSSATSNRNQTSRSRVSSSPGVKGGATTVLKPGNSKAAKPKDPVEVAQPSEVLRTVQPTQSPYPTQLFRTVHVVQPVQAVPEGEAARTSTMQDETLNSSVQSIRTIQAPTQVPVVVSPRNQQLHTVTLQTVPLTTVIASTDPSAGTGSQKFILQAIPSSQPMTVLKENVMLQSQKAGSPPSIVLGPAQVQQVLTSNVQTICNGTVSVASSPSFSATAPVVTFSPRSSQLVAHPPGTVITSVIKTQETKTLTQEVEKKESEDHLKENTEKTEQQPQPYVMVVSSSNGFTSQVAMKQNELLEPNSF
# ETV5, sequence (P41161 whole entry): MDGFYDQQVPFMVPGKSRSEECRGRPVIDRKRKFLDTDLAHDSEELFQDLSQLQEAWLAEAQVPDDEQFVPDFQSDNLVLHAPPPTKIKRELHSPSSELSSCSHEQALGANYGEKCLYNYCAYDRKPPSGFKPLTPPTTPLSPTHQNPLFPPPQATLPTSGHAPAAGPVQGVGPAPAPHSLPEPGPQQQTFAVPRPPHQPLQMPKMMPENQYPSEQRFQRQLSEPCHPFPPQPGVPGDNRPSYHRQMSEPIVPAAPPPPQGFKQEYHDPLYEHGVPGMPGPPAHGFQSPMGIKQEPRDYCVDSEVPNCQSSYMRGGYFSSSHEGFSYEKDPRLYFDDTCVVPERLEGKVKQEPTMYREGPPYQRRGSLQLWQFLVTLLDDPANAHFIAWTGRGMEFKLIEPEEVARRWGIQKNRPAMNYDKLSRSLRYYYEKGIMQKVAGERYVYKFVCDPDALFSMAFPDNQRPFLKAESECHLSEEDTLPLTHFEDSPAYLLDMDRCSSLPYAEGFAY
# ETV6, sequence (P41212 whole entry): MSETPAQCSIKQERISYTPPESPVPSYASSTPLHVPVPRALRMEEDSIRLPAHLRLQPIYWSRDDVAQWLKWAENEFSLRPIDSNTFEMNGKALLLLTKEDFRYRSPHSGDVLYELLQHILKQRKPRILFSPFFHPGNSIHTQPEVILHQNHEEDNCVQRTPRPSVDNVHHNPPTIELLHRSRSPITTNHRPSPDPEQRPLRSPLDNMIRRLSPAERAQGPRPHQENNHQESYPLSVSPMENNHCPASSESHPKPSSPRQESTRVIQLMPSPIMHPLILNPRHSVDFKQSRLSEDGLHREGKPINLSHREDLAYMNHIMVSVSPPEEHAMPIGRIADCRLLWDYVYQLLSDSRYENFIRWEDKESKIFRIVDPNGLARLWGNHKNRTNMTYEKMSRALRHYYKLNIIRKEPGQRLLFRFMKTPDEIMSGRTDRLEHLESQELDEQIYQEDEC
sequence,measurement,setting,value
GGTTTT,binding signal,[1],"1.22 fold enrichment (6-mer frequency, TF over GST control)"
same,binding signal,[2],"1.2 fold enrichment (6-mer frequency, TF over GST control)"
same,binding signal,[3],"1.1 fold enrichment (6-mer frequency, TF over GST control)"
same,binding signal,[4],"1.11 fold enrichment (6-mer frequency, TF over GST control)"
same,binding signal,[5],"1.08 fold enrichment (6-mer frequency, TF over GST control)"
same,binding signal,[6],"1.24 fold enrichment (6-mer frequency, TF over GST control)"
same,binding signal,[7],"1.05 fold enrichment (6-mer frequency, TF over GST control)"
same,binding signal,[8],"1.04 fold enrichment (6-mer frequency, TF over GST control)"
same,binding signal,[9],"1.13 fold enrichment (6-mer frequency, TF over GST control)"
same,binding signal,[10],"1.11 fold enrichment (6-mer frequency, TF over GST control)"
same,binding signal,[11],"1.04 fold enrichment (6-mer frequency, TF over GST control)"
same,binding signal,[12],"1.15 fold enrichment (6-mer frequency, TF over GST control)"
same,binding signal,[13],"1.15 fold enrichment (6-mer frequency, TF over GST control)"
same,binding signal,[14],"1.24 fold enrichment (6-mer frequency, TF over GST control)"
same,binding signal,[15],"1.08 fold enrichment (6-mer frequency, TF over GST control)"
same,binding signal,[16],"1.1 fold enrichment (6-mer frequency, TF over GST control)"
same,binding signal,[17],"1.07 fold enrichment (6-mer frequency, TF over GST control)"
same,binding signal,[18],"1.14 fold enrichment (6-mer frequency, TF over GST control)"
same,binding signal,[19],"1.05 fold enrichment (6-mer frequency, TF over GST control)"
